Source: PubChem BioAssay (EPA / NIEHS)
Values joined by “and” are separate entries in the source; they are usually repeats but may differ in a detail not shown here. Identical values can stand only once. Records with an inconclusive call do not appear. Some structures have more than one record in an assay (separate samples or runs), and their calls can disagree. Active and inactive are the calls of the source. How the source made its calls, unless noted: active means hit-call score of the fitted dose curve at least 0.9, where 1 is the maximum; inactive means score below 0.9.

Tests used:
[1] = biological target: Ratio of Nucleoli Translocation and Cytoplasm, AR (gene 367) (UniProt P10275); test: UPITT_HCI_U2OS_AR_TIF2_Nucleoli_Cytoplasm_Ratio_Antagonist: University of Pittsburgh U2OS Androgen Receptor-Transcriptional Intermediary Factor 2 (AR-TIF2) Antagonism High Content Imaging Assay for Ratio of Nucleoli Translocation and Cytoplasm (AID 2283999; active means hit-call score of the fitted dose curve at least 0.9, where 1 is the maximum;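 further: antagonists lower the DHT-driven ratio of nucleolar to cytoplasmic red signal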)
Method in brief: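 Read-out is the ratio of nucleolar to cytoplasmic AR-RFP fluorescence, imaged by high-content microscopy in U2OS cells coexpressing TIF2-GFP. Single-point 20 uM screen, triplicate confirmation, then 0.195–50 uM dose response; activity referenced to DHT baseline.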

[2] = biological target: Ratio of Nucleoli Translocation and Cytoplasm, AR (gene 367) (UniProt P10275); test: UPITT_HCI_U2OS_AR_TIF2_Nucleoli_Cytoplasm_Ratio_Agonist: University of Pittsburgh U2OS Androgen Receptor-Transcriptional Intermediary Factor 2 (AR-TIF2) Agonism High Content Imaging Assay for Ratio of Nucleoli Translocation and Cytoplasm (AID 2284000; active means hit-call score of the fitted dose curve at least 0.9, where 1 is the maximum;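 further: hits raise the red nucleolar to cytoplasm ratio above vehicle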)
Method in brief: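 Primary screen at 20 uM final (0.2% DMSO), then triplicate confirmation and dose-response from 0.195 to 50 uM final (0.5% DMSO). Cells: U2OS with AR-RFP and TIF2-GFP. Endpoint is the nucleoli/cytoplasm red-fluorescence ratio, gain-of-signal vs DMSO.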

[3] = CCTE_Shafer_MEA_acute_spike_number: CCTE's Neural Acute Assay for Total Number of Spikes, Shafer Lab (AID 2284008);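 on AC50: curve fitted for decrease in spike count so AC50 reflects inhibitors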
Method in brief: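 Total spike count from 40 min recordings before and during compound exposure (0.03-40 uM), given as per-well percent change. Cortical cultures from rat, DIV 13 or 15, 37 C; adaptive detection threshold 8x rms noise.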

[4] = CCTE_Shafer_MEA_acute_firing_rate_mean: CCTE's Neural Acute Assay for Mean Firing Rate, Shafer Lab (AID 2284009);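 further: analyzed for loss of signal so actives lower firing rate relative to DMSO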
Method in brief: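 Spontaneous spiking of primary rat cortical networks, DIV 13/15, 37 C. Compound 0.03-40 uM, n ≥3 wells; 40 min baseline vs 40 min treated. Endpoint fitted in loss-of-signal direction against DMSO.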

[5] = CCTE_Harrill_HTTr_Viability_MCF7: CCTE's 6-hour Cell Viability Assessment for the High-Throughput Transcriptomics (HTTr) Platform, in MCF-7 cells cultured in DMEM + 10% fetal bovine serum, Harrill Lab (AID 2284010)
Method in brief: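 PI exclusion, high-content imaging; 8-pt dilution series, 6 h exposure; bidirectional fit vs DMSO (neg. ctrl/baseline); gain of signal = loss of membrane integrity.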

[6] = CCTE_Harrill_HTTr_Apoptosis_MCF7: CCTE's 6-hour Apoptosis Assessment for the High-Throughput Transcriptomics (HTTr) Platform, in MCF-7 cells cultured in DMEM + 10% fetal bovine serum, Harrill Lab (AID 2284011)
Method in brief: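 High-content imaging of CellEvent Caspase 3/7 Green signal follows a six-hour exposure, with eight concentrations per chemical. MCF-7 cells grown in DMEM plus 10% fetal bovine serum; activity fitted in both directions against DMSO.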

[7] = CCTE_Harrill_HTTr_CellCount_MCF7: CCTE's Cell Proliferation Assessment for the High-Throughput Transcriptomics (HTTr) Platform, Harrill Lab (AID 2284012; active means hit-call score of the fitted dose curve at least 0.9, where 1 is the maximum;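 further: count of Hoechst-stained nuclei per well by high-content imaging in MCF-7 cells; cells exposed to compound for six hours; intended direction is loss of nuclei count meaning fewer cells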)
Method in brief: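 Readout: Hoechst nuclear count by high-content imaging. MCF-7, 8-point dilution series, 6 h exposure. Bidirectional fit vs DMSO baseline.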

[8] = CCTE_Simmons_MITO_basal_resp_rate: CCTE's HepG2 Seahorse XF Respirometric Screening Assay at Basal Respiratory State, Simmons Lab (AID 2284001); settings: actives raise or lower the signal
Method in brief: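 Readout is oxygen consumption rate after test compound injection, measured by Seahorse XF in HepG2 cells. Seven concentrations from 125 nM up to 100 uM final are tested, and activity in either direction is fitted against DMSO.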

[9] = CCTE_Simmons_MITO_max_resp_rate: CCTE's HepG2 Seahorse XF Respirometric Screening Assay at Maximal Respiratory State [uncoupled], Simmons Lab (AID 2284002); settings: actives raise or lower the signal
Method in brief: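 Maximal (FCCP-uncoupled) respiration rate in HepG2, from Seahorse kinetic OCR over 72 min at 6 min cycles. Compounds at 125 nM–100 uM final, 7 points, three biological replicates; both directions fit relative to DMSO.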

[10] = CCTE_Simmons_MITO_inhib_resp_rate: CCTE's HepG2 Seahorse XF Respirometric Screening Assay at Inhibited Respiratory State [full ETC block], Simmons Lab (AID 2284006); settings: actives raise or lower the signal
Method in brief: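 OCR read-out in the inhibited phase following rotenone/antimycin A, after compound and FCCP injections, in HepG2 cells. Seven concentrations (125 nM to 100 uM final), three biological replicates, 6-min cycles over 72 min; DMSO baseline.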

Measured: AC50

Chain of Ratio of Nucleoli Translocation and Cytoplasm, AR (gene 367) (P10275 whole entry, looked up): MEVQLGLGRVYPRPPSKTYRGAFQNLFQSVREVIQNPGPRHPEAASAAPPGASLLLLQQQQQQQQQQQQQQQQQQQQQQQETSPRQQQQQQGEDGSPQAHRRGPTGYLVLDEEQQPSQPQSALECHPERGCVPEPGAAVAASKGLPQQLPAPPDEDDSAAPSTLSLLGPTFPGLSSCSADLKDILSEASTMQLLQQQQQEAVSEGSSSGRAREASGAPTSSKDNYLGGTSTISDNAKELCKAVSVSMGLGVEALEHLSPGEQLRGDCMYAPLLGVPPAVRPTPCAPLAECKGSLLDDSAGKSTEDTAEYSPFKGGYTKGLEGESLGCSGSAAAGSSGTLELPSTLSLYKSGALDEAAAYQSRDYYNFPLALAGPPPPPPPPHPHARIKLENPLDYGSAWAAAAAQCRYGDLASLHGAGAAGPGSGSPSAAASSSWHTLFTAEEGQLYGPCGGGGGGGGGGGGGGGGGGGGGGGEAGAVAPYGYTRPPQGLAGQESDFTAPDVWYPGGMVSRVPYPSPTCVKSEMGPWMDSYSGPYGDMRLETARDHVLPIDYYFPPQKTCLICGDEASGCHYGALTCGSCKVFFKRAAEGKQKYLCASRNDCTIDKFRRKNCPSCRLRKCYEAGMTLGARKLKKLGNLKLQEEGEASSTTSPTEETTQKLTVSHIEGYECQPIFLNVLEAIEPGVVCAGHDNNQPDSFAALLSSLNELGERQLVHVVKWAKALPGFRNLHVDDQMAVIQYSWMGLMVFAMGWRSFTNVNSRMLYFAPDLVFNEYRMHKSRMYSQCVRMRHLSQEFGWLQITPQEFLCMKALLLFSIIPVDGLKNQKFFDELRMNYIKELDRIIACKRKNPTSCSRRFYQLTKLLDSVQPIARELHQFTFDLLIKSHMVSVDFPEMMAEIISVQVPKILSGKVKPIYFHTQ

O=C(NC(=O)c1c(F)cccc1F)Nc1cc(Cl)c(OC(F)(F)C(F)F)c(Cl)c1
inactive: [1] | [2] | [3] | [4] | [5] | [6] | [7]

CC(c1ccc(O)cc1)(c1ccc(O)cc1)c1ccc(O)cc1
inactive: [9] | [10] | [5] | [6]
active: [8] 14.5 µM | [3] 3.97 µM | [4] 3.97 µM

Cc1ccccc1CO[C@@H]1C[C@@]2(C(C)C)CC[C@]1(C)O2
inactive: [1] | [2] | [5] | [6]

C[C@]12CCC(=O)C=C1CC[C@@H]1[C@@H]2CC[C@]2(C)C(=O)CC[C@@H]12
inactive: [9] | [10]
active: [8] 38 µM

CCC(=O)O[C@H]1CC[C@H]2[C@@H]3CCC4=CC(=O)CC[C@]4(C)[C@H]3CC[C@]12C
inactive: [9] | [10] | [5] | [6]
active: [2] 0.000508 µM

CN(C)CCO
inactive: [3] | [4] | [5] | [6]

CCC(C)c1cc([N+](=O)[O-])cc([N+](=O)[O-])c1O (configuration not stated)
inactive: [10] | [3] | [4] | [5] | [6]
active: [8] 0.329 µM | [9] 16 µM

CCCCCCCCCC[N+](C)(C)CCCCCCCCCC
inactive: [10] | [5] | [7]
active: [8] 8.58 µM | [9] 26.4 µM | [3] 2.81 µM | [4] 2.88 µM

NS(=O)(=O)C(F)(F)C(F)(F)C(F)(F)C(F)(F)C(F)(F)C(F)(F)C(F)(F)C(F)(F)F
active: [2] 32 µM | [8] 34.9 µM
inactive: [1] | [9] | [10] | [5] | [6]

CCCCCCCCOC(=O)c1ccccc1C(=O)OCCCCCCCC
inactive: [1] | [5] | [6] | [7]

CCOC(=O)C(O)(c1ccc(Cl)cc1)c1ccc(Cl)cc1
inactive: [1] | [5] | [6] | [7]
active: [2] 70.3 µM

CCC(C)(c1ccc(O)cc1)c1ccc(O)cc1
active: [8] 16.9 µM | [9] 25.9 µM
inactive: [10] | [3] | [4] | [5] | [6] | [7]

Oc1c(Cl)c(Cl)c(Cl)c(Cl)c1Cl
active: [8] 0.451 µM | [9] 16.2 µM
inactive: [10] | [5] | [6] | [7]

CC1=C2C[C@H]3[C@@H](CC=C4C[C@@H](O)CC[C@@]43C)[C@@H]2CC[C@]12O[C@@H]1C[C@H](C)CN[C@H]1[C@H]2C
inactive: [1] | [2] | [5] | [6] | [7]

O=C(O)C(F)(F)C(F)(F)C(F)(F)C(F)(F)C(F)(F)C(F)(F)C(F)(F)C(F)(F)F
inactive: [8] | [9] | [10] | [5] | [6] | [7]

O=C(N[C@H]1CN2CCC1CC2)c1cc2ccoc2cn1
inactive: [2] | [3] | [4] | [5] | [6] | [7]

C[C@]12CCC(=O)C=C1CC[C@@H]1[C@@H]2CC[C@@]2(C)[C@H]1CC[C@]2(C)O
inactive: [8] | [9] | [10] | [5] | [6] | [7]

Oc1ccc(C(c2ccc(O)cc2)(C(F)(F)F)C(F)(F)F)cc1
active: [8] 10.8 µM | [9] 21.6 µM | [3] 3.17 µM | [4] 3.16 µM
inactive: [10] | [5] | [6]

CCSC(=O)N(CC)C1CCCCC1
inactive: [9] | [10] | [5] | [6] | [7]
active: [8] 50 µM | [3] 20 µM | [4] 20 µM

CC(C)C(=O)OCC(C)(C)C(OC(=O)C(C)C)C(C)C (configuration not stated)
inactive: [3] | [4]

CCNc1nc(NC(C)C)nc(SC)n1
inactive: [8] | [9] | [10] | [5] | [6]

ClC1=C(Cl)[C@]2(Cl)[C@@H]3[C@@H]4C[C@@H]([C@H]5O[C@@H]45)[C@@H]3[C@@]1(Cl)C2(Cl)Cl
active: [3] 0.476 µM | [4] 0.489 µM
inactive: [5] | [6]

c1cc2ccc3cccc4ccc(c1)c2c34
inactive: [1] | [2] | [5] | [6]

CC(C)(c1ccccc1)c1ccc(O)cc1
inactive: [10] | [5] | [6] | [7]
active: [8] 19.9 µM | [9] 37.7 µM

Nc1ccc(-c2ccc(N)cc2)cc1
inactive: [3] | [4]

C=CC(=O)NCNC(=O)C=C
inactive: [1] | [2] | [5] | [6]

CC#Cc1cc(C)nc(Nc2ccccc2)n1
active: [3] 4.07 µM | [4] 4.06 µM
inactive: [5] | [6] | [7]

CC(C)(O)C(=O)Nc1ccc([N+](=O)[O-])c(C(F)(F)F)c1
active: [8] 40.9 µM | [9] 50 µM
inactive: [10] | [5] | [6]

O=C(O)C(F)(F)C(F)(F)C(F)(F)C(F)(F)C(F)(F)C(F)(F)C(F)(F)C(F)(F)C(F)(F)F
inactive: [8] | [9] | [10] | [5] | [6] | [7]

CO/C=C(/C(=O)OC)c1ccccc1COc1cccc(C(F)(F)F)n1
inactive: [5] | [6]
active: [8] 2.02 µM | [9] 1.3 µM | [10] 1.1 µM | [3] 0.278 µM | [4] 0.28 µM

COc1ccc(O)c(C(C)(C)C)c1
inactive: [9] | [10] | [3] | [4] | [5] | [6]
active: [8] 44 µM | [3] 3.04 µM and 633 nM | [4] 3.03 µM and 679 nM

N#Cc1ccc(N(CC(N)=O)CC(F)(F)F)cc1C(F)(F)F
inactive: [8] | [9] | [10] | [5] | [6]

Sc1ccccc1
inactive: [5] | [6] | [7]

Cc1cc(O)ccc1Cl
inactive: [5] | [6] | [7]

Clc1ccc(C(c2ccccc2Cl)C(Cl)(Cl)Cl)cc1 (configuration not stated)
inactive: [5] | [6] | [7]

Cc1cc(-c2ccc(N)c(C)c2)ccc1N
inactive: [5] | [6] | [7]

Cc1ccc(O)c(C)c1
inactive: [5] | [6] | [7]

O=C(O)C(F)(F)C(F)(F)C(F)(F)C(F)(F)C(F)(F)F
inactive: [3] | [4] | [5] | [6] | [7]

ClC1=C(Cl)[C@]2(Cl)[C@@H]3[C@H]4C[C@H]([C@@H]5O[C@H]45)[C@@H]3[C@@]1(Cl)C2(Cl)Cl
inactive: [5] | [6] | [7]
active: [3] 1.38 µM | [4] 1.4 µM

ClC(Cl)=C(c1ccc(Cl)cc1)c1ccc(Cl)cc1
inactive: [3] | [4] | [5] | [6] | [7]

CCCN(CCC)N=O
inactive: [3] | [4] | [5] | [6] | [7]

O=S(=O)(O)C(F)(F)C(F)(F)C(F)(F)C(F)(F)C(F)(F)C(F)(F)F
inactive: [5] | [6] | [7]

Cc1cccc([N+](=O)[O-])c1
inactive: [5] | [6]

Cc1ccccc1O
inactive: [5] | [6] | [7]

O=NN(c1ccccc1)c1ccccc1
inactive: [5] | [6]

Cc1cc2c3c(c1)C(c1ccccc1)=N[C@@H](NC(=O)c1ccncc1)C(=O)N3CC2
inactive: [5] | [6] | [7]

Clc1ccc(Cl)cc1
inactive: [5] | [6]

Nn1cnnc1
inactive: [5] | [6] | [7]

COS(=O)(=O)OC
inactive: [3] | [4] | [5] | [6] | [7]

CCCCCCOC(=O)c1ccccc1C(=O)OCCCCCC
inactive: [5] | [6] | [7]

CCC(C)(CC)c1cc(NC(=O)c2c(OC)cccc2OC)on1
inactive: [3] | [4] | [5] | [6] | [7]

c1ccc(-c2ccccc2)cc1
inactive: [3] | [4] | [5] | [6] | [7]

Clc1ccc(C(Cl)(Cl)Cl)cc1
inactive: [3] | [4] | [5] | [6] | [7]

Oc1ccc(Cl)cc1Cl
inactive: [5] | [6]

C1CC2OC2CC1C1CO1 (configuration not stated)
inactive: [5] | [6]

CN(C)c1nc(=O)n(C2CCCCC2)c(=O)n1C
inactive: [5] | [6]

CCOCCOC(C)=O
inactive: [5] | [6] | [7]

C=CC(N)=O
inactive: [3] | [4] | [5] | [6] | [7]

O=C(NC(=O)c1cc(F)c(F)cc1Cl)Nc1cc(F)ccc1N1CCC(C(=O)O)CC1
inactive: [5] | [6]

O=S(=O)(O)C(F)(F)C(F)(F)C(F)(F)C(F)(F)F
inactive: [5] | [6] | [7]

CCCCCCCCCc1ccc(O)cc1
inactive: [5] | [6] | [7]
active: [3] 9.9 µM | [4] 9.87 µM

CCOP(=S)(OCC)SCSC(C)(C)C
inactive: [5] | [6] | [7]

Cc1cccc(C)c1N
inactive: [5] | [6] | [7]

ClC1=C(Cl)[C@]2(Cl)[C@@H]3[C@@H](Cl)[C@H]4O[C@H]4[C@@H]3C1(Cl)C2(Cl)Cl
active: [3] 0.106 µM | [4] 0.107 µM
inactive: [5] | [6] | [7]
